The panel holds about 79,000 compounds, 15% with a hit somewhere; the sample as a whole holds those more often. Values without a mark were called inactive. Activity calls are given as the source filed them. No stated cut-off is given here; in the data, active means growth inhibition above about 70%; inactive means the rest.
Assays:
[1] = NCI Yeast Anticancer Drug Screen. Data for the rad50 strain (AID 155);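 further: 0% = growth of vehicle-only cultures of the same strain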; details: S. cerevisiae rad50 strain growth inhibition, active compounds read high
How it was run: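 DNA repair mutant yeast, compound exposure, growth read-out; inhibition is taken relative to vehicle.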

[2] = NCI Yeast Anticancer Drug Screen. Data for the mec2-1 strain (AID 157); details: S. cerevisiae mec2-1 strain, active compounds read high
How it was run: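 Strain: mec2-1 (DNA repair/cell cycle alteration). Compound exposure, then growth measured; inhibition expressed relative to vehicle.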

[3] = NCI Yeast Anticancer Drug Screen. Data for the sgs1 mgt1 strain (AID 161);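 further: 0% = growth of cultures given vehicle only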; details: S. cerevisiae sgs1 mgt1 strain, active compounds read high
How it was run: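 Genetically altered yeast, compound exposure, growth inhibition relative to vehicle.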

[4] = NCI Yeast Anticancer Drug Screen. Data for the cln2 rad14 strain (AID 165);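 further: 0% = growth equal to vehicle treated cultures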; details: S. cerevisiae cln2 rad14 strain, active compounds read high
How it was run: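 Compounds are applied to the cln2 rad14 yeast strain, and growth is then compared with that of vehicle-treated cultures to give inhibition.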

[5] = NCI Yeast Anticancer Drug Screen. Data for the bub3 strain (AID 167); details: S. cerevisiae bub3 mutant strain, active compounds read high
How it was run: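 In this screen, a yeast mutant lacking normal mitotic checkpoint function is challenged with compound. Relative growth versus vehicle gives the inhibition value.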

[6] = NCI Yeast Anticancer Drug Screen. Data for the mlh1 rad18 strain (AID 175); details: S. cerevisiae mlh1 rad18 strain growth inhibition, active compounds read high
How it was run: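 Read-out is yeast growth inhibition, calculated against vehicle-only controls. The compound was applied to a strain engineered with DNA damage repair alterations.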

[7] = at 5.0 µM (retest, dose inferred, filed as 0.5)
[8] = at 50.0 µM (retest, dose inferred, filed as 5.0)

Row | SMILES | growth inhibition [1, 7] | growth inhibition [1, 8] | growth inhibition ([1]; at 50.0 µM) | growth inhibition [2, 7] | growth inhibition [2, 8] | growth inhibition ([2]; at 50.0 µM) | growth inhibition [3, 7] | growth inhibition [3, 8] | growth inhibition ([3]; at 50.0 µM) | growth inhibition [4, 7] | growth inhibition [4, 8] | growth inhibition ([4]; at 50.0 µM) | growth inhibition [5, 7] | growth inhibition [5, 8] | growth inhibition ([5]; at 50.0 µM) | growth inhibition [6, 7] | growth inhibition [6, 8] | growth inhibition ([6]; at 50.0 µM)
1 | CCCCCCCCCCCCCCC[N+]1(CC)CCCCC1 | 99% (active) | 99% (active) | 90.3% (active) | 97% (active) | 99% (active) | 90.8% (active) | 99% (active) | 99% (active) | 91.7% (active) | 99% (active) | 99% (active) | 90% (active) | 98% (active) | 99% (active) | 90.5% (active) | 98% (active) | 99% (active) | 89.2% (active)
2 | Oc1ccc(Cc2cc(Cl)cc(Cl)c2O)cc1Cl | 84% (active) | 100% (active) | 99.5% (active) | 84% (active) | 99% (active) | 99.7% (active) | 68% | 99% (active) | 99.4% (active) | 91% (active) | 99% (active) | 99.3% (active) | 70% (active) | 100% (active) | 99.3% (active) | 94% (active) | 100% (active) | 99.2% (active)
3 | CCCCCCCCCCCCCCCCOC(=O)C[n+]1ccc(C(N)=O)cc1 | -2% | 97% (active) | 98% (active) | -8% | 99% (active) | 98.1% (active) | 21% | 94% (active) | 98.9% (active) | 0% | 72% (active) | 69.3% | -3% | 97% (active) | 93% (active) | 32% | 96% (active) | 98.2% (active)
4 | O=P(OCCCl)(OCCCl)C(Nc1cccc2ccccc12)c1ccccc1 (configuration not stated) | 7% | 86% (active) | 91% (active) | -8% | 72% (active) | 91.4% (active) | 5% | 86% (active) | 88.5% (active) | -1% | 86% (active) | 87.5% (active) | 1% | 87% (active) | 86.7% (active) | 4% | 84% (active) | 90.2% (active)
5 | O=C(O)C1C(=O)OC2CCCCC21 (configuration not stated) | 0% | -4% | 3.25% | 1% | 1% | -6.45% | 1% | 0% | 0.45% | -3% | 1% | 69.4% | 0% | -3% | -0.95% | -2% | -3% | -2.4%
6 | c1ccc(CCCCc2ccncc2)cc1 | 1% | 28% | 87.3% (active) | 1% | 13% | 46.2% | 0% | 47% | 94% (active) | 5% | 11% | 63.6% | 24% | 81% (active) | 93.5% (active) | -3% | 18% | 88.5% (active)
7 | NC(=O)C(=O)N/N=C/c1ccc([N+](=O)[O-])o1 | 14% | 49% | 32.4% | 6% | 31% | 25.4% | 2% | 42% | 71.7% (active) | -1% | 18% | 2.8% | 37% | 35% | 14.3% | 16% | 65% | 56.1%
8 | O=c1c(-c2ccccc2)c(-c2ccccc2)c1=O | -98% | 84% (active) | 97.7% (active) | -37% | 89% (active) | 96.2% (active) | -36% | 77% (active) | 63.1% | -49% | 76% (active) | 95.3% (active) | -38% | 84% (active) | 96.8% (active) | -85% | 69% | 85.5% (active)
9 | O=C1OC(OC/C(Br)=C(/Br)COC2OC(=O)C(Cl)=C2Cl)C(Cl)=C1Cl (configuration not stated) | 93% (active) | 99% (active) | 99.2% (active) | 64% | 99% (active) | 99.4% (active) | 97% (active) | 100% (active) | 98.9% (active) | 71% (active) | 98% (active) | 97.3% (active) | 84% (active) | 99% (active) | 98.8% (active) | 97% (active) | 99% (active) | 98.7% (active)
10 | CN(/N=C/C(O)C(O)C(O)CO)c1ccccc1 (configuration not stated) | 20% | 97% (active) | 98% (active) | 3% | 99% (active) | 98.5% (active) | 9% | 99% (active) | 98.5% (active) | 14% | 98% (active) | 98.5% (active) | 36% | 99% (active) | 98.5% (active) | 47% | 99% (active) | 98.8% (active)
11 | Nc1ccc(C(=O)N/N=C\c2cccc3ccccc23)cc1 | 0% | -2% | 61.8% | -3% | 13% | 60.6% | 0% | 0% | 88.9% (active) | -4% | 3% | 34.4% | 6% | 22% | 50.8% | -1% | 21% | 89.3% (active)
12 | O=[N+]([O-])/C(Cl)=C(\Sc1ccccc1)C(Cl)=C(Cl)Cl | 100% (active) | 99% (active) | 89.8% (active) | 100% (active) | 100% (active) | 93.4% (active) | 99% (active) | 99% (active) | 90.6% (active) | 99% (active) | 99% (active) | 91.9% (active) | 99% (active) | 99% (active) | 91.8% (active) | 100% (active) | 99% (active) | 86.8% (active)
13 | C=C1CCC[C@@]2(C)CC[C@@H](/C(C)=C\C=C\C(C)(C)O)C[C@H]12 | 0% | 29% | 83.1% (active) | -1% | 32% | 92.8% (active) | 2% | 56% | 92.5% (active) | -5% | 0% | 91.8% (active) | 2% | 28% | 91.7% (active) | -2% | 53% | 88.8% (active)
14 | CC12CCC(=O)C=C1C=CC1C2CCC2(C)C1CCC21CCC(=O)O1 (configuration not stated) | 11% | 99% (active) | 74.6% (active) | 5% | 99% (active) | 80.2% (active) | 7% | 99% (active) | 84% (active) | 2% | 99% (active) | 24.1% | -1% | 99% (active) | 66.7% | 7% | 99% (active) | 72.8% (active)
15 | c1ccc([P+](c2ccccc2)(c2ccccc2)C2CCCCO2)cc1 (configuration not stated) | 17% | 74% (active) | 67.8% | -4% | 83% (active) | 83.2% (active) | 4% | 69% | 35.1% | -2% | 77% (active) | 49.5% | 5% | 77% (active) | 54% | 1% | 61% | 81.1% (active)
16 | O=CC1(c2ccc(Cl)cc2)NC(=O)NC1=O (configuration not stated) | -1% | 1% | 3.45% | -1% | -3% | -1.7% | 2% | 2% | -9.45% | 3% | -14% | 83% (active) | -1% | -1% | -10.3% | -5% | -4% | 3.35%
17 | O=C(N/C(=C\c1cccc([N+](=O)[O-])c1)c1nc2ccccc2s1)c1ccccc1 | 36% | 98% (active) | 98.5% (active) | 29% | 98% (active) | 98.6% (active) | 55% | 98% (active) | 98.9% (active) | 12% | 98% (active) | 98.1% (active) | 40% | 98% (active) | 97.8% (active) | 29% | 98% (active) | 98.2% (active)
18 | Nn1c(-c2ccccc2)nn(C(=O)c2ccccc2)c1=O | 0% | 39% | 39.5% | -2% | 45% | 39.7% | 15% | 50% | 60% | -1% | 8% | 30.4% | -3% | 62% | 14.7% | 1% | 58% | 87.7% (active)
19 | O=C(Oc1c([N+](=O)[O-])cc(-c2ccc([N+](=O)[O-])cc2)cc1[N+](=O)[O-])c1ccccc1 | 32% | 56% | 74.7% (active) | 86% (active) | 89% (active) | 78.1% (active) | 80% (active) | 87% (active) | 82.5% (active) | 34% | 76% (active) | 79.3% (active) | 49% | 74% (active) | 74.3% (active) | 82% (active) | 83% (active) | 82.7% (active)

Source: PubChem BioAssay (NCI)
